Pf growth 48h – inhibits P. falciparum growth in the first generation, 48 h; P. falciparum luciferase growth in erythrocytes, 48 h; Potency, µM (top dose mostly 28.7 µM), actives largely listed as inhibitors; 5.9% of 310,000 active
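Here the parasites carry a stable luciferase gene and grow inside erythrocytes in Albumax-based RPMI medium with compound for one erythrocytic cycle. Activity is scored as loss of luminescent signal.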
AMA1-RON2 inh – disrupts binding of P. falciparum AMA1 to RON2. Potency, µM (top dose mostly 58.2 µM), hits mostly inhibitors. AlphaScreen AMA1-biotinylated RON2 peptide binding. AID 720542. 0.2% of 360,000 active; note: nearly all actives have a fitted effect of over 45% in size
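AMA1 (3D7) with his tag at 25 nM final met compounds first, then biotinylated RON2 peptide at 25 nM; detection used donor plus acceptor beads, 10 µg/mL apiece, read by AlphaScreen after 30 min at room temperature.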
VACV Venus inh – vaccinia inhibition (Venus reporter); Vaccinia virus Venus reporter expression, fluorescence; Potency, µM (doses to about 36.5 µM), hits mostly inhibitors; 0.46% of 330,000 active; AID 720580; calls by dose curve; tested in A549 cells; note: nearly all actives have a fitted effect of over 30% in size
Vaccinia mCherry – inhibitors of vaccinia virus infection (mCherry reporter signal). AID 720579. Vaccinia virus mCherry reporter infection, fluorescence. 0.63% of 310,000 active. Potency, µM (top dose mostly 36.5 µM), hits mostly inhibitors; calls by dose curve; tested in A549 cells; note: nearly all actives have a fitted effect of over 35% in size
Pf growth 96h – inhibits malaria parasite growth, 96 h; Potency, µM (highest dose often 28.7 µM), most hits filed as inhibitors; P. falciparum luciferase reporter growth, 96 h; 6.9% of 320,000 active
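96 h incubation, 37 C, 5% CO2, of luciferase-reporter P. falciparum-infected RBCs (2% hematocrit, 0.05% parasitemia final) with test compounds; endpoint luminescence.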
Hits are given with their value; - = inactive; ? = inconclusive; . = no result given; [ ] = dose if it differs, or a comment. Shown are actives, neighbours in structure and some others; about 8.7% of the full set was active somewhere. Unless noted, calls come from the whole dose curve; as a rule, active = well fitted curve in the direction sought with a large enough effect; inconclusive = small, poorly fitted or top-dose-only effect, or another doubt; inactive = no such curve, though single readings can be large; an effect the other way counts as inactive or inconclusive.

SMILES | Pf growth 48h | AMA1-RON2 inh | VACV Venus inh | Vaccinia mCherry | Pf growth 96h
CC(C)(O)C#Cc1ccc(CN2CCN(Cc3ccsc3)C(CCO)C2)s1 (stereo not given) | - | - | - | - | 8.3µM
CC[n+]1c(/C=C/N(C)c2ccccc2)oc2ccc(Cl)cc21 | 4.7µM | - | - | - | ?
CC(NC(=O)c1cc([N+](=O)[O-])cc([N+](=O)[O-])c1)c1ccc(-n2ccnc2)cc1 (stereo not given) | 1.5µM | - | - | - | 0.93µM
CCCN(Cc1cccs1)C(=O)Nc1cc(Cl)c(OC)cc1OC | . | . | - | - | .
COc1ccc2c(c1OC)C(=O)N1N=C(c3ccccc3)CC21 (stereo not given) | 4.1µM | - | - | -[1.46 µM] | ?
CNC(=S)NNC(=O)COc1cccc(C)c1C | - | - | - | -[1.46 µM] | 8.3µM
CCc1cccc(C)c1NC(=O)c1nc2ccccc2nc1N1CCCCC1 | . | . | - | - | .
Cc1ccc(Cl)cc1N(C)C(=O)c1noc2c1CCCCC2 | . | . | - | - | .
CC(=N\O)/C(CN(C)C)=N/O | - | - | - | - | 10µM
CN(C)CCCNC(=O)/C(=N\O)c1ccccc1 | - | - | . | . | .
Cc1cc(CNC(=O)COc2ccccc2)c2ccccc2n1 | - | - | - | - | -
CCCCN(C)C(=O)CN1C(=O)c2cccnc2Oc2ccc(Cl)cc21 | . | . | - | - | .
Cc1cccc(NC(=S)NCCC(C)C)c1 | ? | - | - | - | 11.7µM
COc1ccc(NC2=C(NCCO)C(=O)c3ccccc3C2=O)cc1 | 7.4µM | ? | ? | ? | ?
COc1ccc(C(=O)CSc2nc3nn(-c4ccccc4)c(=O)c-3c3n2CCCCC3)c(OC)c1 | . | - | - | - | .
COC(=O)c1ccc(Cn2c(=O)cc(C)c3c(C)nn(C)c32)cc1 | . | . | - | - | .
CCOCCCNC(=O)c1ccc2nc(-c3ccc(OC)c(OC)c3)c(-c3ccc(OC)c(OC)c3)nc2c1 | 3.7µM | - | - | - | -
CCCCC(Sc1ccc2nnc(-c3ccccn3)n2n1)C(=O)O (stereo not given) | . | . | - | - | .
C=CCn1c(O)c(N=Nc2c(C)n(C)n(-c3ccccc3)c2=O)c(=O)[nH]c1=S | - | - | - | - | 6.6µM
CC(C)C(=O)NNC(=O)c1ccccn1 | ? | - | - | - | 13µM
Cc1ccc2c(Cl)cc(Cl)c(OCC(=O)NC(=O)NCc3ccco3)c2n1 | 2.3µM | - | . | . | ?
COc1cccc(C2=CC(c3ccc(N(C)C)cc3)n3ncnc3N2)c1 (stereo not given) | 10µM | . | . | . | -
CCOc1ccccc1C(=O)Nc1ccc2nc3c(c(Nc4ccc(OC)c(OC)c4)c2c1)CCCC3 | . | . | ? | - | .
COc1ccc(N(CC(=O)NCc2ccc3c(c2)OCO3)C(=O)CCC(=O)Nc2ccccn2)cc1 | - | - | - | - | -
Cc1ccc(-n2cc(CCCCCCCCC(=O)O)nn2)cc1 | - | - | - | - | 5.9µM
SMILES | Pf growth 48h | AMA1-RON2 inh | VACV Venus inh | Vaccinia mCherry | Pf growth 96h
C#CCOCCOCCOCCNc1nc(N2CCOCC2)nc(N2CCN(C(=O)[C@H](CCCCN)n3cc(CCC(=O)O)nn3)CC2)n1 | . | - | - | - | .
COc1cc(NC(=O)CN(c2ccc(C)cc2)S(=O)(=O)c2cccc3nonc23)cc(OC)c1 | . | . | - | - | .
CCC1CN2CCc3cc(OC)c(OC)cc3C2CC1CC1NCCc2cc(OC)c(OC)cc21 (stereo not given) | . | . | 2.5µM | 2.2µM | .
CC1=CC(C)(C)n2c(O)c(N=NC(N)=S)c3c(C)ccc1c32 | - | - | ? | 1.3µM | -
O=C(CSCC(=O)N1CCOCC1)Nc1nc(-c2ccc3c(c2)OCO3)cs1 | . | - | 8.9µM | ? | -
O=S(=O)(c1ccc2nc(-c3ccccc3)[nH]c2c1)N1CCN(c2ccc(Cl)cc2)CC1 | 11.7µM | - | - | - | ?
COc1cc(-c2cc(NC=O)c3ncc(-c4ccc(C(C)=O)cc4)n3c2)ccc1O | . | - | 11µM | 10µM | .
CCc1ccc(C2CC(=O)Nc3cc4c(cc32)OCO4)cc1 (stereo not given) | . | . | - | - | .
Cc1ccc(O)c(CP(=O)(c2ccccc2)c2ccccc2)c1 | ? | - | - | - | ?
CSc1ncc(Cl)c(C(=O)Nc2ccccc2[N+](=O)[O-])n1 | - | - | - | - | 9.3µM
COc1ccc(NC(=O)CN(C)CC(=O)c2c(C)[nH]c3ccccc23)cc1 | ? | -[11.6 µM] | - | - | 12µM
Cc1ccc(N2CCN(C(=O)NCc3noc4ccc(C)cc34)CC2)c(C)c1 | . | . | - | - | .
COc1ccc(C(Nc2ccccn2)c2c(NC(=O)c3ccco3)sc(C)c2C)cc1OC (stereo not given) | ? | - | . | . | 5.2µM
CCOc1cc(/C=C/c2nc3cc(C)c(C)cc3s2)ccc1OCC(=O)N1CCOCC1 | ? | - | - | - | 10µM
COC(=O)C1=C(c2ccccc2)c2ccccc2S(=O)(=O)N1CC(=O)Nc1ccc(OC)cc1OC | . | . | - | - | .
Cc1cc(N/N=C/c2ccc(O)cc2O)nc(-n2nc(C)cc2C)n1 | 1.9µM | - | ? | ? | ?
CC(C)CN1CCN(Cc2cc3ccccc3[nH]2)CC1CCO (stereo not given) | ? | - | - | ? | ?
CCN(CC)CCC(=O)N1c2ccccc2Sc2ccc(Cl)cc21 | ? | - | - | - | 1.65µM
C#CCOCCOCCOCCNc1nc(N2CCN(C(=O)[C@H](CCCCN)n3cc(CN)nn3)CC2)nc(N2CCN(C(=O)[C@H](CCC(=O)O)n3cc([C@@H](N)CCCCN)nn3)CC2)n1 | . | - | - | - | .
CC(O)(c1cccc(F)c1)c1nc(-c2ccc(Cl)cc2)cs1 (stereo not given) | . | - | - | - | .
CCN(CC)S(=O)(=O)c1cc(NC(=O)CNc2cccc(S(=O)(=O)N3CCOCC3)c2)ccc1C | ? | - | ? | - | ?
Cc1cccc(NC(=O)CSc2nnc(CNC(=O)c3ccco3)o2)c1 | - | - | - | - | 10µM
COc1ccc(CCN(C)C(=O)c2cc(-c3ccccc3)nc3ccc(C)cc23)cc1OC | - | - | . | . | -
Cc1cccc(N(CC(O)CON=C2c3ccccc3-c3ccccc32)S(C)(=O)=O)c1 (stereo not given) | . | - | ? | ? | 13µM
COc1ccc(CNc2nc3c(c(=O)n(Cc4ccc(Cl)cc4)c(=O)n3C)n2C)cc1 | 2.6µM | - | . | . | ?
SMILES | Pf growth 48h | AMA1-RON2 inh | VACV Venus inh | Vaccinia mCherry | Pf growth 96h
CCc1cc2c(cc3c(=O)n(CC(=O)N4CCC(C)CC4)nc(CC)n32)s1 | . | . | - | - | .
Cc1c(C(=O)N2CCN(C(c3ccccc3)c3ccccc3)CC2)oc2ccccc12 | 6.6µM | - | . | . | 15µM
Cc1onc(-c2ccccc2)c1C(=O)NCCN1Cc2ccccc2OC(c2ccsc2)C1 (stereo not given) | . | . | - | - | .
CCOC(=O)C1=C(C)NC(=O)NC1c1cn(-c2ccccc2)nc1-c1cccs1 (stereo not given) | ? | - | - | ? | ?
COc1cc2c(-c3ccc(O)cc3)nc3c(c(C)nn3-c3ccccc3)c2cc1OC | 15µM | - | - | - | -
O=C(CSc1nc(-c2cccs2)nc2cc(=O)[nH]n12)Nc1ccccc1Cl | . | . | - | - | .
